Inconclusive results are not listed. Active and inactive are the calls of the source. The call rests on the fitted dose curve; in most records, active means well fitted cell-killing curve with a large enough effect in the repeat runs; inconclusive means weak or mixed curves, or effect the other way; inactive means flat fitted curve, though single readings scatter.
Test: qHTS RealTime-Glo MT Cell Viability Assay in HEK293 cells - 32 hour (AID 1224868); further: nearly all actives have a fitted effect of over 50% in size; on activity change, negative = cytotoxic: top concentration of the series differs between compounds
Conditions: RealTime-Glo luminescence; series mostly up to 76.8 µM; activity change, negative = cytotoxic: at the top concentration
Description: National Center for Advancing Translational Sciences [NCATS]
NIH Chemical Genomics Center [NCGC]
U.S. Environmental Protection Agency [EPA]
National Institutes of Environmental Health Sciences [NIEHS]
National Toxicology Program [NTP]
U.S. Food and Drug Administration [FDA]
Measure of cell viability is critical in the cell-base assay. Analysis of cell viability is necessary for the characterization of cell responses to cytotoxic drugs and environmental stress. A RealTime-Glo MT Cell Viability Assay to monitor cell viability in real time of continues cell culture during 40 hours of compound treatment was used to screen Tox21 10K library compounds in Hek293 cells. The RealTime-Glo MT Cell Viability Assay is a nonlytic, homogeneous, bioluminescent method to measure cell viability in real time using a simple, plate-based method. The assay involves adding NanoLuc luciferase and a cell-permeant prosubstrate to cells in culture. Viable cells reduce the proprietary prosubstrate to generate a substrate for NanoLuc luciferase. This substrate diffuses from cells into the surrounding culture medium, where it is rapidly used by the NanoLuc Enzyme to produce a luminescent signal. The signal correlates with the number of viable cells, making the assay well suited for cytotoxicity studies.
Tox21 Assay Protocol Summary:
The mixture of Hek293 cell suspension and reagents were dispensed at 600cells/6 ul/well in 1536-well tissue culture treated black solid bottom plates using a Multidrop dispenser. After the assay plates were incubated at a 37 C/5% CO2 incubator for 5 hours, 23 nL of compounds dissolved in DMSO, positive and negative controls was transferred to the assay plate by a pintool work station. The plates were incubated at 37 C for 40 hours. The luminescence intensity were measured at 0h, 8h, 16h, 24h, 32h and 40h time points using ViewLux plate reader during compound treatment.
On the % scale 0 is the no-effect control and ±100 the full control effect; potency means the concentration at half of the fitted maximal effect.

Row | Structure (SMILES) | Potency | activity change, negative = cytotoxic
1 | O=C(CCCN1CCC(O)(c2cccc(C(F)(F)F)c2)CC1)c1ccc(F)cc1 | 19 µM (active) | –
2 | CN1CCCC1 | – | 7.25% (inactive)
3 | CCc1cccc2c(CCO)c[nH]c12 | – | -0.454% [at 35.3 µM] (inactive)
4 | O=C1CCCN1C1CCCCC1 | – | 3.26% (inactive)
5 | Cc1cc2c(cc1S(N)(=O)=O)S(=O)(=O)CCC2 | – | 4.06% [at 35.3 µM] (inactive)
6 | NS(=O)(=O)c1ccc(C(=O)O)cc1 | – | 2.6% [at 35.3 µM] (inactive)
7 | CO[Si](CCCOCC1CO1)(OC)OC (stereo not given) | inactive | –
8 | CCCCOCCOCCOCc1cc2c(cc1CCC)OCO2 | – | -20.6% [at 35.3 µM] (inactive)
9 | CN1N=C(C(N)=O)CCC1=O | – | 2.48% [at 35.3 µM] (inactive)
10 | COCCCOCCCOC | – | 5.54% (inactive)
11 | C[C@](N)(Cc1ccc(O)cc1)C(=O)O | – | 1.02% [at 6.97 µM] (inactive)
12 | Cn1cc(S(C)=O)c(=O)c2ccc(F)cc21 (stereo not given) | – | -15.5% [at 35.3 µM] (inactive)
13 | O=C(O)c1ccccc1OP(=O)(O)O | – | -0.405% [at 35.3 µM] (inactive)
14 | NC(=O)COCCN1CCN(C(c2ccccc2)c2ccc(Cl)cc2)CC1 (stereo not given) | – | 5.8% [at 35.3 µM] (inactive)
15 | Cc1ccc(=O)n(-c2ccccc2)c1 | – | 2.19% [at 35.3 µM] (inactive)
16 | CCCCCCCCCCCCN(CCCCCCCCCCCC)CCCCCCCCCCCC | – | -1.77% (inactive)
17 | CC(C)CCCC(C)N (stereo not given) | – | 7.33% [at 35.3 µM] (inactive)
18 | O=C1CCCC(=O)C1 | – | 2.14% (inactive)
19 | NS(=O)(=O)c1cc(C(=O)O)cc(N2CCCC2)c1Oc1ccccc1 | – | -15.3% [at 35.3 µM] (inactive)
20 | N[C@@H](C(=O)N[C@@H]1C(=O)N2C(C(=O)O)=C(Cl)CS[C@H]12)c1ccccc1 | – | 8.14% [at 6.97 µM] (inactive)

Row | Structure (SMILES) | Potency | activity change, negative = cytotoxic
21 | COc1ccc2c(c1)CCCC2=O | – | -0.646% [at 35.3 µM] (inactive)
22 | CCCCCCOC(=O)CCCCC(=O)OCCCCCC | – | 6.38% (inactive)
23 | O=C(O)CCCc1ccccc1 | – | -1.53% [at 35.3 µM] (inactive)
24 | CC(=O)c1ccccc1O | – | 8.92% (inactive)
25 | C=CCOCC(CC)(CO)COCC=C | – | 1.07% (inactive)
26 | NC(CSCC(=O)O)C(=O)O (stereo not given) | – | 8.79% [at 35.3 µM] (inactive)
27 | CC(C)(C)NCCNC(C)(C)C | – | -2.15% (inactive)
28 | COCCc1ccc(OCC(O)CNC(C)C)cc1 (stereo not given) | inactive | –
29 | C=C1CC[C@H]2C[C@@H]1C2(C)C | – | 2.89% (inactive)
30 | NC(=O)c1ccc(N)cc1 | – | -1.62% (inactive)
31 | CC(=O)OCC(CCn1cnc2cnc(N)nc21)COC(C)=O | – | -0.136% [at 35.3 µM] (inactive)
32 | NCCc1cnc[nH]1 | – | 1.71% [at 35.3 µM] (inactive)
33 | COc1ccc(CCN(C)CCCC(C#N)(c2cc(OC)c(OC)c(OC)c2)C(C)C)cc1OC (stereo not given) | 21.3 µM (active) | –
34 | O=c1[nH]c(=O)n([C@H]2C[C@H](O)[C@@H](CO)O2)cc1I | – | 5.03% [at 35.3 µM] (inactive)
35 | N=C(N)c1ccc(OCCCOc2ccc(C(=N)N)cc2)cc1 | – | 0.96% [at 35.3 µM] (inactive)
36 | N=C(N)c1ccccc1 | – | 1.36% (inactive)
37 | CCCCCCCCCCCC | – | 13.6% (inactive)
38 | c1ccc(CC2=NCCN2)cc1 | – | -7.92% [at 35.3 µM] (inactive)
39 | C[C@H]1C[C@@H](O)CC(C)(C)C1 | – | -10.8% (inactive)
40 | Nc1ccc(S(=O)(=O)Nc2ccnn2-c2ccccc2)cc1 | – | 5.86% [at 15.8 µM] (inactive)

— PubChem BioAssay (Tox21)
